Screen size: about 5,500 compounds; about 2,000 (36%) were called active. Not shown: some 18% with an inconclusive outcome. No stated cut-off is given here; in the data, active means normalized growth mostly below about 0.91 (no sharp cut-off); inconclusive means no clear call, values can overlap the other calls; inactive means mostly above about 0.92. The list shows a part of the results.
Test: chemical genetic growth profiling, strain panel (AID 1159580);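 further: tested at 20 µM; growth read once vehicle control cultures reached saturation at 30 °C; 1 = growth at the plate median or of vehicle wells; lower values mean less growth of the strain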
Conditions: S. cerevisiae deletion strains, growth OD
[1] = locus YDL101C, strain DUN1, active compounds read low
[2] = locus YHR030C, strain SLT2, active compounds read low
[3] = locus YAL013W, strain DEP1, active compounds read low
[4] = locus YBR229C, strain ROT2, active compounds read low
[5] = locus YDL134C, strain PPH21, active compounds read low
[6] = locus YDR150W, strain NUM1, active compounds read low
[7] = locus YEL061C, strain CIN8, active compounds read low
[8] = locus YGR078C, strain PAC10, active compounds read low
[9] = locus YHR087W, strain rtc3, active compounds read low
[10] = locus YJR043C, strain POL32, active compounds read low
[11] = locus YJR075W, strain HOC1, active compounds read low
[12] = locus YLR039C, strain RIC1, active compounds read low
[13] = locus YLR058C, strain SHM2 (second series), active compounds read low
[14] = locus YLR085C, strain ARP6, active compounds read low
[15] = locus YLR262C, strain YPT6, active compounds read low
[16] = locus YML094W, strain GIM5, active compounds read low
[17] = locus YMR219W, strain ESC1, active compounds read low
[18] = locus YMR263W, strain SAP30, active compounds read low
[19] = locus YMR307W, strain GAS1, active compounds read low
[20] = locus YNL128W, strain TEP1, active compounds read low
[21] = locus YNL153C, strain GIM3, active compounds read low
[22] = locus YNL298W, strain CLA4 (second series), active compounds read low
[23] = locus YNL322C, strain KRE1, active compounds read low
[24] = locus YNR030W, strain Alg12, active compounds read low
[25] = locus YPL055C, strain LGE1, active compounds read low
[26] = locus YPL241C, strain CIN2, active compounds read low
[27] = locus YPR135W, strain CTF4, active compounds read low

Measured: normalized growth

O=C(Nc1cccc2ccccc12)c1ccccc1O
active: locus YAR019C, strain CDC15, active compounds read low 0.848 | locus YBL105C, strain PKC1, active compounds read low 0.862 | locus YBR135W, strain CKS1, active compounds read low 0.85 | locus YBR136W, strain MEC1, active compounds read low 0.834 | locus YBR160W, strain CDC28, active compounds read low 0.872 | locus YDL017W, strain CDC7, active compounds read low 0.866 | locus YDL028C, strain MPS1, active compounds read low 0.816 | locus YDL108W, strain KIN28, active compounds read low 0.827 | locus YDL132W, strain cdc53, active compounds read low 0.834 | locus YDL214C, strain PRR2, active compounds read low 0.563 | locus YDR052C, strain DBF4, active compounds read low 0.83 | locus YDR054C, strain cdc34, active compounds read low 0.842 | locus YDR226W, strain ADK1, active compounds read low 0.856 | locus YDR477W, strain SNF1, active compounds read low 0.563 | locus YER123W, strain YCK3, active compounds read low 0.432 | locus YER133W, strain GLC7, active compounds read low 0.524 | locus YFL009W, strain cdc4, active compounds read low 0.837 | locus YFL029C, strain CAK1, active compounds read low 0.845 | locus YFR003C, strain YPI1, active compounds read low 0.854 | locus YFR028C, strain CDC14, active compounds read low 0.846 | locus YGR040W, strain KSS1, active compounds read low 0.557 | locus YGR052W, strain FMP48, active compounds read low 0.556 | locus YGR092W, strain DBF2, active compounds read low 0.324 | [2] 0.505 | locus YHR079C, strain IRE1, active compounds read low 0.405 | locus YHR082C, strain KSP1, active compounds read low 0.576 | locus YIL147C, strain SLN1, active compounds read low 0.831 | locus YJL095W, strain BCK1, active compounds read low 0.488 | locus YJL157C, strain FAR1, active compounds read low 0.492 | locus YJR016C, strain ILV3, active compounds read low 0.852 | locus YJR066W, strain TOR1, active compounds read low 0.479 | locus YKL048C, strain ELM1, active compounds read low 0.768 | locus YKL067W, strain YNK1, active compounds read low 0.555 | locus YKL101W, strain HSL1, active compounds read low 0.585 | locus YKL193C, strain SDS22, active compounds read low 0.843 | locus YKL203C, strain TOR2, active compounds read low 0.572 | locus YLR113W, strain HOG1, active compounds read low 0.327 | locus YLR133W, strain CKI1, active compounds read low 0.595 | locus YLR403W, strain SFP1, active compounds read low 0.552 | locus YML070W, strain DAK1, active compounds read low 0.519 | locus YMR001C, strain CDC5, active compounds read low 0.838 | locus YMR205C, strain PFK2 (second series), active compounds read low 0.53 | locus YMR277W, strain FCP1, active compounds read low 0.839 | locus YNL006W, strain LST8, active compounds read low 0.858 | locus YNL020C, strain ARK1, active compounds read low 0.529 | locus YNL161W, strain CBK1, active compounds read low 0.864 | locus YNL183C, strain NPR1, active compounds read low 0.443 | locus YNL207W, strain RIO2, active compounds read low 0.834 | locus YNL222W, strain SSU72, active compounds read low 0.847 | locus YNL307C, strain MCK1 (second series), active compounds read low 0.571 | locus YOL078W, strain AVO1, active compounds read low 0.847 | locus YOL136C, strain PFK27, active compounds read low 0.533 | locus YOR061W, strain CKA2, active compounds read low 0.608 | locus YOR119C, strain RIO1, active compounds read low 0.549 | locus YOR231W, strain MKK1, active compounds read low 0.426 | locus YOR329C, strain SCD5, active compounds read low 0.857 | locus YPL031C, strain PHO85, active compounds read low 0.526 | locus YPL153C, strain RAD53, active compounds read low 0.52 | locus YPL204W, strain HRR25, active compounds read low 0.52 | locus YPL209C, strain IPL1, active compounds read low 0.86 | locus YPL256C, strain CLN2, active compounds read low 0.547 | locus YPR025C, strain CCL1, active compounds read low 0.855 | strain NNK1, active compounds read low 0.87 | strain TSCII, active compounds read low 0.833
inactive: [1] 0.93 | locus YFR019W, strain FAB1, active compounds read low 0.781 | locus YHR205W, strain SCH9, active compounds read low 0.687 | locus YJL128C, strain PBS2, active compounds read low 0.823 | locus YJR066W, strain TOR1 (second series), active compounds read low 0.645 | locus YPR106W, strain ISR1, active compounds read low 0.896 | locus YPR111W, strain DBF20, active compounds read low 0.884

O=C(Nc1ccccc1)Nc1ccc(C(F)(F)F)cc1Br
active: [14] 0.728 | [19] 0.54 | [22] 0.799 | locus YOL006C, strain TOP1, active compounds read low 0.722
inactive: [3] 0.968 | [4] 0.985 | [1] 1.04 | [5] 0.967 | [6] 0.957 | [7] 0.981 | [8] 0.948 | [2] 0.749 | [9] 0.941 | locus YJL187C, strain SWE1, active compounds read low 0.943 | [10] 0.926 | [11] 0.906 | [12] 0.843 | [13] 0.969 | [15] 0.948 | [16] 0.957 | [17] 0.99 | [18] 0.917 | [20] 0.957 | [21] 0.979 | [23] 0.995 | [24] 0.887 | [25] 0.842 | [26] 0.885 | [27] 0.878

CC(=O)Nc1ccc(C(F)(F)F)cc1Br
inactive: [3] 1 | [4] 1.01 | [1] 0.979 | [5] 0.98 | [6] 0.862 | [7] 0.967 | [8] 0.993 | [2] 0.896 | [9] 1.05 | [10] 0.932 | [11] 0.99 | [12] 1 | [13] 0.972 | [14] 0.933 | [15] 1 | [16] 0.996 | [17] 0.999 | [18] 0.965 | [19] 1.06 | [20] 0.964 | [21] 0.994 | [22] 0.957 | [23] 0.989 | [24] 0.993 | [25] 1.05 | [26] 1 | [27] 0.897

NC(=NCCCC(N)C(=O)O)N[N+](=O)[O-] (stereo not given)
inactive: locus YAL040C, strain CLN3, active compounds read low 0.999 | locus YCL061C, strain MRC1 (second series), active compounds read low 1 | locus YDR363W, strain ESC2, active compounds read low 1.03 | locus YER002W, strain NOP16, active compounds read low 1 | locus YGR229C, strain SMI1, active compounds read low 1.02 | [11] 1.02 | [18] 1 | [19] 1 | [20] 1.02 | locus YNL175C, strain NOP13, active compounds read low 1 | locus YNL197C, strain WHI3, active compounds read low 1.01 | locus YNL224C, strain SQS1, active compounds read low 1.01 | locus YOR083W, strain WHI5 (second series), active compounds read low 1.02
